Reference: the supplement of paper PMC11001985
Unmarked numbers belong to inactive results.

Compound: C#CCNC(=O)CCSSCCC(=O)NCCc1ccc(C=O)c(C=O)c1
Assay: lysine labeling ratio R10:1 (500 µM / 50 µM probe), SILAC-ABPP in living cells; higher = lower intrinsic lysine reactivity toward the probe, active = 2 or less
Settings: HeLa; probe concentrations 500 vs 50 µM
Method: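 Living HeLa cells (SILAC light/heavy) in PBS at room temperature were labeled with 50 µM versus 500 µM of the lysine-reactive, reductant-cleavable probe OPA-S-S-alkyne (SILAC labeling time not stated). Probe-modified peptides were CuAAC-biotinylated, captured on neutravidin and eluted with DTT/IAA, then quantified by LC-MS/MS. R = median peptide ratio per lysine (500/50 µM), combined over 3 forward and 3 reverse SILAC replicates. Ratios are capped at 20; R < 2 = hyper-reactive.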

Sequence of UniProt Q15149 (Q15149 whole entry): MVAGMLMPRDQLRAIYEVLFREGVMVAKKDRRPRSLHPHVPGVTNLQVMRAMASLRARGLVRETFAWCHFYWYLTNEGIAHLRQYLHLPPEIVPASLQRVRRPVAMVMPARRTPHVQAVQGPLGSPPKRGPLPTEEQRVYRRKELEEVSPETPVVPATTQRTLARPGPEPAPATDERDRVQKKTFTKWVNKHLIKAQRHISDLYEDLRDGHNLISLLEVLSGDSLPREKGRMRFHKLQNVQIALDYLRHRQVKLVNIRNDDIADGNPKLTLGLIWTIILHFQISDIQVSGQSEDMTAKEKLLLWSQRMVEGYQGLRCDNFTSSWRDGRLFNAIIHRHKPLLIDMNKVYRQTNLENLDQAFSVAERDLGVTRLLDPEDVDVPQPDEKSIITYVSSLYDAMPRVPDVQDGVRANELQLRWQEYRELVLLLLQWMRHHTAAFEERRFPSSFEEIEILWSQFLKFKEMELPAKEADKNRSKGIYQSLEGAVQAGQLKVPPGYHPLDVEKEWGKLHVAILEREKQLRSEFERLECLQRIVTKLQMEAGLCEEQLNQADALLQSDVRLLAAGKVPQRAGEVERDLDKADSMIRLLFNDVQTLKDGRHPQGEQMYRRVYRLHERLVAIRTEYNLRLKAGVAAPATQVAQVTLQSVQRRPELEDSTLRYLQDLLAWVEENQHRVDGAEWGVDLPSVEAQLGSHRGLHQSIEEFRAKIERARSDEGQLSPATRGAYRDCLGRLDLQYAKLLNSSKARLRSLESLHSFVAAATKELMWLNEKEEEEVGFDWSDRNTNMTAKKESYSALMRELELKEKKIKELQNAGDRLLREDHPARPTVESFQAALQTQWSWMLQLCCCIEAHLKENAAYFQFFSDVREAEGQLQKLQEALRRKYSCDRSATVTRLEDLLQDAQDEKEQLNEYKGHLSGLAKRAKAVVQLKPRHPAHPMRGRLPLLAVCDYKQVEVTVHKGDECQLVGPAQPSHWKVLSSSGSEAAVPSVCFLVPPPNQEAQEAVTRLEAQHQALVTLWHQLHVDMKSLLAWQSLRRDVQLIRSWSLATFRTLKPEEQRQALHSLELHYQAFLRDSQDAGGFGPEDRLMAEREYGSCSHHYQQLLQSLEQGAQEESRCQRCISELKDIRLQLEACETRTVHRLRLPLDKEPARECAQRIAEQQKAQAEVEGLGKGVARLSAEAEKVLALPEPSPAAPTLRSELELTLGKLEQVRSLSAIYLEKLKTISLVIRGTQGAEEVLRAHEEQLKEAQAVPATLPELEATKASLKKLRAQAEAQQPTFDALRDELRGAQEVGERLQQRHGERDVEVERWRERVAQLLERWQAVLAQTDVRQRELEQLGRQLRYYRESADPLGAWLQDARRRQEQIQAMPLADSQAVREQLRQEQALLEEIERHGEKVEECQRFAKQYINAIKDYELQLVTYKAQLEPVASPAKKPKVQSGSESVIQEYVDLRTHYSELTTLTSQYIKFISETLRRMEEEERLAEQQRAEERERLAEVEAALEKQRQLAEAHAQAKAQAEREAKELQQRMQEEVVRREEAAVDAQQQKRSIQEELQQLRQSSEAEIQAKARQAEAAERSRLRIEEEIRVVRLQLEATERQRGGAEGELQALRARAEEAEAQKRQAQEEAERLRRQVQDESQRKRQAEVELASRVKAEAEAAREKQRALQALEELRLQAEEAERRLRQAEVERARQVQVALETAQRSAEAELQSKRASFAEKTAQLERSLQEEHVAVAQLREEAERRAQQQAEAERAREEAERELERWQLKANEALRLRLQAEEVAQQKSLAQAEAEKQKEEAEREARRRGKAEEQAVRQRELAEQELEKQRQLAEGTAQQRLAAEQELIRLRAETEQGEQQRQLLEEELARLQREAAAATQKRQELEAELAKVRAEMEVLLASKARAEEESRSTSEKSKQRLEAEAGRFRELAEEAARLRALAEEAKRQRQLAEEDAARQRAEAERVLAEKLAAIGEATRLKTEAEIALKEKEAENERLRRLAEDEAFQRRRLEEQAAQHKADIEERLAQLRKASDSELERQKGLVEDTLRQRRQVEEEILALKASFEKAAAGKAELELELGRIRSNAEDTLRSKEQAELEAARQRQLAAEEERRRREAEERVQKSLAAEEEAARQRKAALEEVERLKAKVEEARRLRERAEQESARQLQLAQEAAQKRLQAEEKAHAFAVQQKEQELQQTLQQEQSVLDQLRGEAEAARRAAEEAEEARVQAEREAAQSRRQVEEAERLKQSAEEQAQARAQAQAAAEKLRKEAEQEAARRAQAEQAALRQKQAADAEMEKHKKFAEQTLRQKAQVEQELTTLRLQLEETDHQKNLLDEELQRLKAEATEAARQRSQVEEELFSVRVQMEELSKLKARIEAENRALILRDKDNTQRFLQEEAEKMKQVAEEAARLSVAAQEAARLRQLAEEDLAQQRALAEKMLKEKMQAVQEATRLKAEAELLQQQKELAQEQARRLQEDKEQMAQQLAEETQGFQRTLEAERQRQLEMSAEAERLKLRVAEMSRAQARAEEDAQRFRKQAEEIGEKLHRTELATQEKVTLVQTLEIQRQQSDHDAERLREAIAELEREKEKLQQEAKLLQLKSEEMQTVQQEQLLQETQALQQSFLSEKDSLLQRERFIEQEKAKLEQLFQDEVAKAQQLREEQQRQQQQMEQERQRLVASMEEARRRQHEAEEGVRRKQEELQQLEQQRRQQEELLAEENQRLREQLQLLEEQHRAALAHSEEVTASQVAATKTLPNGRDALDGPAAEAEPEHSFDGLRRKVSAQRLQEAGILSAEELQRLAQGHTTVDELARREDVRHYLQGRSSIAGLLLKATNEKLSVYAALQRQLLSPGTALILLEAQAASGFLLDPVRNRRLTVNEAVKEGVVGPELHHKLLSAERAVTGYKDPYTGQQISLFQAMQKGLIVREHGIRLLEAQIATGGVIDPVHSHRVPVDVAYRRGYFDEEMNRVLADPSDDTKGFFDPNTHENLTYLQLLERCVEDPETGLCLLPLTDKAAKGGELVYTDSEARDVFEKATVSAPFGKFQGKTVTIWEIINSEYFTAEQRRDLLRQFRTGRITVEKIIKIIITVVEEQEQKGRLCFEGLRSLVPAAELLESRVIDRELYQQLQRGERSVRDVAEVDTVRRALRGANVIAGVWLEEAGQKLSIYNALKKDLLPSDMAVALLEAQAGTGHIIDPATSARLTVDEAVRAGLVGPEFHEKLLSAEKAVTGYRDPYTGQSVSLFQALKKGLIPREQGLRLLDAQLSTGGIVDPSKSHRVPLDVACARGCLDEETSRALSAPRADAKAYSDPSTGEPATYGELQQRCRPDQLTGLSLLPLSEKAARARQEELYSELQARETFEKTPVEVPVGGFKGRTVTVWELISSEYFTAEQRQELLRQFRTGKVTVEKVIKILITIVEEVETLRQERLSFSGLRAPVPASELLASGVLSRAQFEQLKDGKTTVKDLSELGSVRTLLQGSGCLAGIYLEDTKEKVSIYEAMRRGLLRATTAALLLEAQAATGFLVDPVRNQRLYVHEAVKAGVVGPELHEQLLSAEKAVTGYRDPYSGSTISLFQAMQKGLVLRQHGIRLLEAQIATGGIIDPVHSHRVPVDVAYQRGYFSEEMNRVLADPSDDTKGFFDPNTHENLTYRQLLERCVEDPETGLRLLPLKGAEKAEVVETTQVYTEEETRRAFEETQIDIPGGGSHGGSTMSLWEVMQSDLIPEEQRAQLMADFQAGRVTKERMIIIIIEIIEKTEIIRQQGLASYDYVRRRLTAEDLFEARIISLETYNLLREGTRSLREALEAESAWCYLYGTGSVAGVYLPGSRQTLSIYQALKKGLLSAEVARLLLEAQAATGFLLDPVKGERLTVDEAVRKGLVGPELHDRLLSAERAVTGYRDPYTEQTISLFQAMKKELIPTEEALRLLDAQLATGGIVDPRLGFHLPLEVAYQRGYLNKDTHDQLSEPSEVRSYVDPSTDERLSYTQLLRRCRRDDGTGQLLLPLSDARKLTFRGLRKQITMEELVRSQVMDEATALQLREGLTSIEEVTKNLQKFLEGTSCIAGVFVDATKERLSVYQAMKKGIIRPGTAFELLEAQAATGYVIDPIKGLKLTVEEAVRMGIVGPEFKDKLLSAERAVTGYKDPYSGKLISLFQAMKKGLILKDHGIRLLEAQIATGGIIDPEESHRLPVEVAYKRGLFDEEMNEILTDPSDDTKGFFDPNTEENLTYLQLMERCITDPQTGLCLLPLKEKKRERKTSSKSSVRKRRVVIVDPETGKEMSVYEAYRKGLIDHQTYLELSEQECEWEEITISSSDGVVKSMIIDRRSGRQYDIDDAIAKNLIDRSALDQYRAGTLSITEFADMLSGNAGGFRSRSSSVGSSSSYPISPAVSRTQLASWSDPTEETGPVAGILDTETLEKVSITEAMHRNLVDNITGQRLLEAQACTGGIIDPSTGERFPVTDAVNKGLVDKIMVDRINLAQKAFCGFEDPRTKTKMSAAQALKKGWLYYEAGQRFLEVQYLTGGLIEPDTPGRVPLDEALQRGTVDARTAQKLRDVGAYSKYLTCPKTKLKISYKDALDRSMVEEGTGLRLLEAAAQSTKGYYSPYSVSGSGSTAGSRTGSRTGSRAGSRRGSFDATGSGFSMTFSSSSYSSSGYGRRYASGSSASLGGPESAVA
Sequence of UniProt Q8NC51 (Q8NC51 whole entry): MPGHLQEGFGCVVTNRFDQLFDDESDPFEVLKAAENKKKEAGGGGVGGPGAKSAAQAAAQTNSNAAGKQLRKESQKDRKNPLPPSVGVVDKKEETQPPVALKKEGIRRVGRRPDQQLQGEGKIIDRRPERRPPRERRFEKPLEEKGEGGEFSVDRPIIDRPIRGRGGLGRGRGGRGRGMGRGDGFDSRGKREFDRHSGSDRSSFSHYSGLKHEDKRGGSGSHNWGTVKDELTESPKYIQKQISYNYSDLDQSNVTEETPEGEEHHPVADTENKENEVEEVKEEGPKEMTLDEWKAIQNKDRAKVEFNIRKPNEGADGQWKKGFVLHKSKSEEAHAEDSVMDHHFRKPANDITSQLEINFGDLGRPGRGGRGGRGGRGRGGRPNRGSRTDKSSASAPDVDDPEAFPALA

**Q.** “PPP2CA (lysine site: K41) (UniProt P67775)” was tested. Which “lysine labeling ratio R10:1” value did it give?
**A.** 1.68 (active)

**Q.** With “HSPA9 (lysine site: K567) (UniProt P38646)” as the target, how does the “lysine labeling ratio R10:1” value read?
**A.** 2.96

**Q.** With “HSPG2 (lysine site: K4023) (UniProt P98160)” as the target, how does the “lysine labeling ratio R10:1” value read?
**A.** 5.16

**Q.** How did the “lysine labeling ratio R10:1” value turn out when “ILF3 (lysine site: K553) (UniProt Q12906)” was run?
**A.** 4.76

**Q.** For “HEG1 (lysine site: K1073) (UniProt Q9ULI3)”, which “lysine labeling ratio R10:1” value is on record?
**A.** 3.38

**Q.** Which “lysine labeling ratio R10:1” value does the source give for “CLTC (lysine site: K1516) (UniProt Q00610)” here?
**A.** 1.45 (active)

**Q.** Which “lysine labeling ratio R10:1” value does the source give for “PARK7 (lysine site: K148) (UniProt Q99497)” here?
**A.** 3.31

**Q.** How did the “lysine labeling ratio R10:1” value turn out when “SERBP1 (lysine site: K122) (UniProt Q8NC51)” was run?
**A.** 11.8

**Q.** Which “lysine labeling ratio R10:1” value does the source give for UniProt Q15149 (lysine site: K2142) here?
**A.** 3.4

**Q.** With “LGALS3BP (lysine site: K427) (UniProt Q08380)” as the target, how does the “lysine labeling ratio R10:1” value read?
**A.** 2.98

**Q.** How did the “lysine labeling ratio R10:1” value turn out when “PTGFRN (lysine site: K435) (UniProt Q9P2B2)” was run?
**A.** 5.47

**Q.** For “PA2G4 (lysine site: K22) (UniProt Q9UQ80)”, which “lysine labeling ratio R10:1” value is on record?
**A.** 0.568 (active)

**Q.** Which “lysine labeling ratio R10:1” value does the source give for UniProt P23352 (lysine site: K285) here?
**A.** 3.04

**Q.** For “LAMA5 (lysine site: K2451) (UniProt O15230)”, which “lysine labeling ratio R10:1” value is on record?
**A.** 3.17

**Q.** With “SDCBP (lysine site: K223) (UniProt O00560)” as the target, how does the “lysine labeling ratio R10:1” value read?
**A.** 2.46

**Q.** How did the “lysine labeling ratio R10:1” value turn out when “IQGAP1 (lysine site: K368) (UniProt P46940)” was run?
**A.** 3.38

**Q.** With “EEF1G (lysine site: K132) (UniProt P26641)” as the target, how does the “lysine labeling ratio R10:1” value read?
**A.** 1.81 (active)

**Q.** How did the “lysine labeling ratio R10:1” value turn out when “FLNA (lysine site: K1071) (UniProt P21333)” was run?
**A.** 3.76

**Q.** How did the “lysine labeling ratio R10:1” value turn out when UniProt Q9Y653 (lysine site: K215) was run?
**A.** 4.06

**Q.** F2 (lysine site: K384) (UniProt P00734) was tested. Which “lysine labeling ratio R10:1” value did it give?
**A.** 4.42

**Q.** How did the “lysine labeling ratio R10:1” value turn out when “MSN (lysine site: K514) (UniProt P26038)” was run?
**A.** 3.78

**Q.** How did the “lysine labeling ratio R10:1” value turn out when “PRDX5 (lysine site: K146) (UniProt P30044)” was run?
**A.** 1.62 (active)

**Q.** “CCT7 (lysine site: K320) (UniProt Q99832)” was tested. Which “lysine labeling ratio R10:1” value did it give?
**A.** 2.53

**Q.** For “EPHA2 (lysine site: K476) (UniProt P29317)”, which “lysine labeling ratio R10:1” value is on record?
**A.** 3.45

**Q.** For UniProt Q13620 (lysine site: K903), which “lysine labeling ratio R10:1” value is on record?
**A.** 3.24

**Q.** How did the “lysine labeling ratio R10:1” value turn out when “HNRNPA1 (lysine site: K350) (UniProt P09651)” was run?
**A.** 3.42

**Q.** Which “lysine labeling ratio R10:1” value does the source give for “MYH9 (lysine site: K1631) (UniProt P35579)” here?
**A.** 1.9 (active)

**Q.** How did the “lysine labeling ratio R10:1” value turn out when “EIF2S1 (lysine site: K190) (UniProt P05198)” was run?
**A.** 2.9

**Q.** Which “lysine labeling ratio R10:1” value does the source give for “DISP1 (lysine site: K369) (UniProt Q96F81)” here?
**A.** 1.37 (active)

**Q.** How did the “lysine labeling ratio R10:1” value turn out when “ITGA5 (lysine site: K978) (UniProt P08648)” was run?
**A.** 4.71

**Q.** How did the “lysine labeling ratio R10:1” value turn out when UniProt Q6NZI2 (lysine site: K260) was run?
**A.** 4.28

**Q.** For “NUMA1 (lysine site: K284) (UniProt Q14980)”, which “lysine labeling ratio R10:1” value is on record?
**A.** 2 (active)

**Q.** How did the “lysine labeling ratio R10:1” value turn out when “TGFBI (lysine site: K676) (UniProt Q15582)” was run?
**A.** 3.4

**Q.** For “CFL1 (lysine site: K78) (UniProt P23528)”, which “lysine labeling ratio R10:1” value is on record?
**A.** 1.61 (active)

**Q.** UniProt P62249 (lysine site: K130) was tested. Which “lysine labeling ratio R10:1” value did it give?
**A.** 4.97

**Q.** With “AGRN (lysine site: K1198) (UniProt O00468)” as the target, how does the “lysine labeling ratio R10:1” value read?
**A.** 3.68

**Q.** How did the “lysine labeling ratio R10:1” value turn out when “MYH10 (lysine site: K1782) (UniProt P35580)” was run?
**A.** 1.76 (active)

**Q.** For “TFPI (lysine site: K101) (UniProt P10646)”, which “lysine labeling ratio R10:1” value is on record?
**A.** 7.9

**Q.** With UniProt Q15149 (lysine site: K2309) as the target, how does the “lysine labeling ratio R10:1” value read?
**A.** 2.6

**Q.** For “SEMA3C (lysine site: K613) (UniProt Q99985)”, which “lysine labeling ratio R10:1” value is on record?
**A.** 5.77
